# Data published in PubChem BioAssay.
# Active and inactive are the calls of the source. Unless noted, how the calls were made is not given here.
# Experiments:
# [1] = tested on: XIP peptide (Xip251-270) binding; experiment: small-molecule binders of XIP peptide, primary screen, biochemical, small-molecule microarray, fluorescence 635/667 nm, 0.1 µg/mL protein (AID 1182); conditions: fluorescent protein binding, 635 nm, higher = more signal, called active from +8 up or from −8 down
# [2] = tested on: XIP peptide (Xip251-270); experiment: small-molecule binders of XIP peptide, primary screen, biochemical, small-molecule microarray, fluorescence 635/667 nm, 0.5 µg/mL protein (AID 1183); conditions: small-molecule microarray binding, fluorescence 635 nm; higher = more signal
# [3] = Plasmodium falciparum growth inhibition, primary screen, strain 3D7, DAPI fluorescence, 100 nL (AID 1184);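 further: parasites grown inside human red blood cells in medium with human serum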; conditions: P. falciparum 3D7 growth, 3 d, higher = more signal
# [4] = target: Homeobox protein Hox-A13 (Mus musculus) (UniProt Q62424); experiment: inhibitors of HoxA13-DNA binding, primary screen, biochemical, fluorescence polarization, labeled oligonucleotide (AID 1185); conditions: 15 min, higher = more signal, called active from +8 up or from −8 down
# [5] = inhibitors of hydroxyurea-induced Chk1 phosphorylation, primary screen, imaging, HeLa, phospho-Chk1 antibody, percent positive cells (AID 1186); conditions: hydroxyurea-induced phospho-Chk1 immunofluorescence imaging, higher = more signal
# [6] = inhibitors of hydroxyurea-induced Chk1 phosphorylation, primary screen, imaging, HeLa, phospho-Chk1 nuclear intensity (AID 1187); conditions: hydroxyurea-induced phospho-Chk1 immunofluorescence imaging, higher = more signal
# Sequence of Homeobox protein Hox-A13 (Mus musculus) (Q62424 whole entry, looked up): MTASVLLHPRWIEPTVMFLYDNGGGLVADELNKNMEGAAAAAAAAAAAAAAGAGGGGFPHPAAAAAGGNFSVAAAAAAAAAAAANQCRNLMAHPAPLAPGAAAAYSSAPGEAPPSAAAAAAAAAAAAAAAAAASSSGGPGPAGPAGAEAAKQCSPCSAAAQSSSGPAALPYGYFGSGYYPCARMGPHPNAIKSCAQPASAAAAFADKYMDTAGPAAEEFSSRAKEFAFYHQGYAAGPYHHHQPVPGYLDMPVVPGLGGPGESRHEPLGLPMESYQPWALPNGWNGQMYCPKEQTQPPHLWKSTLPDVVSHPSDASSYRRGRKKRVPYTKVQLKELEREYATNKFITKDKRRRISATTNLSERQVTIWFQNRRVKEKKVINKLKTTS
Compound,composite z-score [1],composite z-score [2],z-score [3],z-score [4],z-score [5],z-score [6]
C[C@]1(C(=O)NCCN2CCOCC2)c2ccccc2C(=O)N(Cc2cc(F)cc(C(F)(F)F)c2)[C@H]1c1ccc(CO)cc1,1.14 (inactive),0.826,-0.736,-3.91 (inactive),-0.69 (inactive),-0.691 (inactive)
C=C[C@@H](OC)[C@H](OC(=O)Nc1ccc(SC)cc1)c1ccc(OCCO)cc1,-0.302 (inactive),0.709,0.0419,-5.58 (inactive),-0.0838 (inactive),0.168 (inactive)
COc1ccc([Si](C)(C)[C@H]2[C@H](CC(=O)N3Cc4ccccc4C[C@H]3CO)O[C@@]3(C(=O)N(Cc4ccc(N5C(=O)c6cccc7cccc5c67)cc4)c4ccccc43)[C@@H]2C)cc1,1.23 (inactive),0.738,-1.79,-2.7 (inactive),-1.02 (inactive),-0.113 (inactive)
[N-]=[N+]=NCc1ccccc1C[C@]1(C(=O)N2CCOCC2)COC(c2ccc(OCCCO)cc2)=N1,0.15 (inactive),0.711,-2.2,-4.87 (inactive),-0.677 (inactive),-0.718 (inactive)
CC1CC/C=C\[C@H]2OC34C=CCN(CCN5CCOCC5)C(=O)[C@H]3N(C(C)CO)C(=O)[C@@H]4C2C(=O)O1 (stereo partly drawn),-0.153 (inactive),0.371,-0.359,-5.12 (inactive),0.16 (inactive),0.219 (inactive)
CC(C)C[C@@H]1NC(=O)[C@H]2C[C@@H](C(=O)NCCCCCN)[C@@H](c3cccc(OCCO)c3)N2C1=O,1.35 (inactive),0.853,0.304,-3.68 (inactive),-0.242 (inactive),0.0992 (inactive)
C=CCOC(=O)[C@H]1[C@@H]2C(=O)O[C@@H](c3ccccc3)[C@@H](c3ccccc3)N2[C@@H](c2ccc(OCCOC(=O)[C@H]3C[C@H]4C(=O)N[C@@H](CCCCNC(C)=O)C(=O)N4[C@H]3c3cccc(OCCO)c3)cc2)[C@]12C(=O)Nc1ccc(I)cc12,0.996 (inactive),0.68,-1.61,2.36 (inactive),-0.138 (inactive),0.239 (inactive)
NC(=O)NCC#Cc1ccc2c(c1)[C@]1(C(=O)N2)[C@H](C(=O)N2CCN(c3ncccn3)CC2)[C@H]2C(=O)O[C@H](c3ccccc3)[C@H](c3ccccc3)N2[C@@H]1c1ccc(OCCO)cc1,-0.134 (inactive),0.193,-0.232,-1.02 (inactive),-0.216 (inactive),-0.0071 (inactive)
COc1ccc([Si](C)(C)[C@@H]2[C@@H](CCn3cc([C@H](O)c4ccccc4)nn3)O[C@]3(C(=O)N(Cc4cccc(N5C(=O)c6cccc7cccc5c67)c4)c4ccccc43)[C@H]2C)cc1,0.368 (inactive),0.45,-2.38,-1.19 (inactive),-0.779 (inactive),-1.33 (inactive)
Cc1nc2cc(Br)ccc2c(=O)n1Cc1cccc(O)c1,0.651 (inactive),0.529,-0.563,0.464 (inactive),0.18 (inactive),0.257 (inactive)
C=C(CCCC)C(=O)CC[C@@H](OC(=O)c1cccnc1)c1ccc(OCCO)cc1,0.408 (inactive),0.713,-2.28,-3.82 (inactive),1.27 (inactive),1.21 (inactive)
COC(=O)[C@@]1(Cc2ccccc2)[C@H]2c3cc(C(=O)N(C)C)n(CCn4cc([N+](=O)[O-])nc4C)c3C[C@H]2CN1C(=O)c1ccccc1,0.731 (inactive),0.83,0.391,-1.73 (inactive),-0.3 (inactive),-0.424 (inactive)
CC=CC(O)C1C=CC2C(=O)NC(=O)C2N1Nc1ccccn1 (stereo not drawn),2.39 (inactive),0.684,-0.0521,-1.1 (inactive),0.517 (inactive),0.359 (inactive)
COC(=O)[C@@]1(Cc2ccc(F)cc2)[C@H]2c3cc(C(=O)N(C)C)n(Cc4ccc(O)c(OC)c4)c3C[C@H]2CN1C(=O)c1ccccc1,0.0137 (inactive),0.744,-1.76,-6.34 (inactive),-0.156 (inactive),-0.131 (inactive)
COc1ccc(NC(=O)O[C@H]2[C@@H]3OC(=O)[C@H](Cc4cccc(Br)c4)C/C=C/C[C@@H](Cc4cccc(Br)c4)C(=O)O[C@H]3[C@@H](OC)O[C@@H]2CO)cc1,1.25 (inactive),0.369,-1.6,-1.86 (inactive),0.0003 (inactive),0.0972 (inactive)
CCCCCN1CC=CC23O[C@@H]4/C=C\CCC(C)OC(=O)C4[C@H]2C(=O)N(CCCCCCO)[C@@H]3C1=O (stereo partly drawn),0.185 (inactive),0.459,0.162,-4.71 (inactive),-0.0032 (inactive),0.453 (inactive)
COC(=O)C(CC#Cc1ccc2c(c1)[C@]1(C(=O)N2)[C@H](c2ccc(OCCO)cc2)N2[C@H](c3ccccc3)[C@H](c3ccccc3)OC(=O)[C@H]2[C@@H]1C(=O)N1CCN(c2ncccn2)CC1)C(=O)OC,0.398 (inactive),0.775,-2.2,0.338 (inactive),-0.0604 (inactive),-0.282 (inactive)

Compound,composite z-score [1],composite z-score [2],z-score [3],z-score [4],z-score [5],z-score [6]
C=C(CCCC)C(=O)CC[C@H](OC(C)=O)c1ccc(OCCO)cc1,0.783 (inactive),0.227,-3.07,-6.07 (inactive),-0.427 (inactive),-0.523 (inactive)
CCOC(=O)C1=CCC(c2ccccc2)N(S(=O)(=O)c2ccc([N+](=O)[O-])cc2)C1 (stereo not drawn),0.0444 (inactive),-0.165,-0.198,-1.91 (inactive),0.268 (inactive),-0.0449 (inactive)
CCOC(=O)C=Cc1ccccc1O,1.39 (inactive),0.322,-1.39,-0.772 (inactive),-0.312 (inactive),-0.678 (inactive)
CCCCCN1CC=CC23O[C@@H]4C=CCOC(=O)[C@@H]4[C@H]2C(=O)N(CCO)[C@@H]3C1=O (stereo partly drawn),0.647 (inactive),-0.311,1.34,-3.88 (inactive),-0.542 (inactive),-0.562 (inactive)
CCOC(=O)C1=C[C@@H](C(C)(C)C)N(S(=O)(=O)c2ccc(C)cc2)[C@H]1c1ccc(C)cc1,0.177 (inactive),0.325,-2.07,-0.0064 (inactive),0.0978 (inactive),-0.184 (inactive)
C=CCNC(=O)[C@@H]1[C@H]2C(=O)O[C@H](c3ccccc3)[C@H](c3ccccc3)N2[C@H](c2ccc(OCCO)cc2)[C@@]12C(=O)N(C(=O)OCCOC)c1ccc(C#CCCO)cc12,0.649 (inactive),0.69,-1.56,-1.19 (inactive),-0.604 (inactive),-0.826 (inactive)
CCCC=C(CCC)[C@@H](NS(=O)(=O)c1cccc2cccnc12)c1ccc(-c2ccccc2)cc1,-0.356 (inactive),0.604,-0.831,-0.807 (inactive),0.483 (inactive),0.309 (inactive)
COCCOC(=O)N1C(=O)[C@@]2(c3ccccc31)[C@H](c1ccccc1OCCO)N1[C@H](c3ccccc3)[C@H](c3ccccc3)OC(=O)[C@H]1[C@@H]2C(N)=O,2.37 (inactive),0.784,-0.946,-4.81 (inactive),0.0327 (inactive),0.12 (inactive)
CC(C)OC(=O)CC(=O)CC(O)c1ccc([N+](=O)[O-])cc1 (stereo not drawn),0.319 (inactive),0.469,0.697,-1.67 (inactive),-0.0884 (inactive),-0.438 (inactive)
COc1ccc([Si](C)(C)[C@H]2[C@H](CCO)O[C@@]3(C(=O)N(Cc4ccccc4)c4ccc(N5C(=O)c6ccccc6Oc6ccccc65)cc43)[C@@H]2C)cc1,0.823 (inactive),0.601,-1.75,-1.76 (inactive),0.564 (inactive),-0.608 (inactive)
CN1C=C(C(=O)OCCS(C)(=O)=O)C(C(=O)OCCS(C)(=O)=O)=CC(c2ccc(CO)cc2)=CC1c1cccs1 (stereo not drawn),0.514 (inactive),0.496,-2.58,-5.46 (inactive),-0.163 (inactive),-0.265 (inactive)
COCCOC(=O)N1C(=O)[C@@]2(c3cc(C#CCC(C(=O)OC)C(=O)OC)ccc31)[C@H](C(=O)NC[C@H](O)c1ccccc1)[C@H]1C(=O)O[C@H](c3ccccc3)[C@H](c3ccccc3)N1[C@@H]2c1ccc(OCCO)cc1,3.06 (inactive),0.64,-2.28,-0.301 (inactive),0.0558 (inactive),0.176 (inactive)
C=C(C(=O)CC[C@@H](OC(=O)c1ccccc1-c1ccccc1C(=O)O)c1ccccc1OCCO)C(C)C,0.341 (inactive),0.698,-2.04,-5.82 (inactive),0.57 (inactive),0.916 (inactive)
CC(C)C[C@@H]1NC(=O)[C@@H]2C[C@H](C(=O)NCCCCCC[N+](C)(C)C)[C@H](c3cccc(OCCO)c3)N2C1=O,0.753 (inactive),0.869,0.169,-5.12 (inactive),-0.282 (inactive),-0.178 (inactive)
C=CCN1C(=O)[C@]2(O[C@H](CCO)[C@@H]([Si](C)(C)c3ccc(OC)cc3)[C@@H]2C)c2cc(N3C(=O)COc4ccccc43)ccc21,0.879 (inactive),0.677,-2.85,-3.34 (inactive),-1.42 (inactive),-1.34 (inactive)
CO[C@H]1O[C@H](CO)[C@@H](OC(=O)Nc2cccc(F)c2)[C@H](OC(=O)Nc2ccccc2-c2ccccc2)[C@H]1OC(=O)Nc1ccccc1-c1ccccc1,0.184 (inactive),0.857,-1.7,-4.36 (inactive),-0.788 (inactive),-1.36 (inactive)
